Inconclusive results are not listed. Calls of active or inactive are those of the source. The calls were made as follows: active = hit-call score of the fitted dose curve at least 0.9, where 1 is the maximum; inconclusive = response in the unintended direction; inactive = score below 0.9.

Read-out in the assay: sulfotransferase (SULT2A), SULT2A1 (gene 6822)
The assay can be described thus: CLD_SULT2A_24hr: CellzDirect (CLD) Gene Expression Assay for sulfotransferase (SULT2A) at 24 hours (AID 2283694).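 As to AC50: potency for increased SULT2A1 mRNA level as induction over DMSO baseline.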 As to the method: CLD_24hr is a cell-based, multiplexed-readout assay that uses hepatocyte, a human liver primary cell, with measurements taken at 24 hours after chemical dosing in a 96-well plate.CLD_SULT2A_24hr is one of 16 assay component(s) measured or calculated from the CLD_24hr assay. It is designed to make measurements of mRNA induction, a form of inducible reporter, as detected with chemiluminescence signals by Quantitative Nuclease Protection Assay (qNPA) technology.Data from the assay component CLD_SULT2A_24hr was analyzed at the endpoint, CLD_SULT2A_24hr, in the positive analysis fitting direction relative to DMSO as the negative control and baseline of activity. Using a type of inducible reporter, gain-of-signal activity can be used to understand changes in the reporter gene as they relate to the gene SULT2A1. Furthermore, this assay endpoint can be referred to as a primary readout. To generalize the intended target to other relatable targets, this assay endpoint is annotated to the transferase intended target family, where subfamily is sulfotransferase.
Human hepatocyte cultures were treated daily for two consecutive days with fresh dosing solutions containing appropriate concentrations of the 320 ToxCast chemicals (chemical identities were blinded to CellzDirect and other ToxCast collaborators), vehicle control (0.2% DMSO), and positive control inducers as summarized in Table 1. Due to the large number of treatment groups and chemicals examined, the ToxCast chemicals were divided into two groups (spanning two independent cultures of hepatocytes from separate donor preparations (Hu778: ToxCast plates 1 and 2; Hu776: ToxCast plates 3 and 4). Each preparation of human hepatocyte cultures was treated with respective vehicle control, medium only control, set of six positive controls/reference chemicals for the five hepatic receptor pathways, and a subset of eight of the ToxCast chemicals (indoxacarb, pyrithiobac-sodium, norflurazon, cyhalofop-butyl, methomyl, thiram, acetochlor, and propiconazole). These replicate data, coupled with internal replicates designed within the blinded ToxCast chemical library, provided additional data to evaluate interindividual differences between hepatocyte preparations and their potential impact on chemical profiles.Cell morphology and integrity were evaluated using phase-contrast microscopy as an indicator of hepatocyte cell health (Tyson & Green, 1987). Cultures for each treatment group (i.e., media, vehicle [0.2% DMSO], positive control inducers [multiple concentrations], and the ToxCast chemicals [multiple concentrations]) were observed and cell morphology was assessed relative to vehicle control cultures at each harvest time point (0, 6, 24, or 48 h). […] Images were evaluated at the conclusion of the study to assess changes in cell integrity and account for the effects of chemical exposure on uncharacteristic changes in concentration-dependent gene expression profiles. The results from these determinations of apparent cytotoxicity were annotated (yes/no) alongside the corresponding qNPA data for reference.At the conclusion of each treatment period, hepatocyte cultures (96-well) were washed with 1 volume of HBSS, lysed by addition of 25 ul ArrayPlate lysis buffer (HTG, Tucson, AZ), and 70 ul/well of Denaturation Oil, denatured by incubation at 95C for 10 min, and frozen at approximately -70C until analysis by nuclease protection assay (qNPA) (Roberts et al., 2007). For qNPA analysis, cell lysates were thawed at 50C for approximately 30 min, qNPA probes were added, and samples were incubated at 95C for 10 min to begin the detection process by denaturing the target RNA, dissociating the duplexes and secondary structure hybridization. At the conclusion of the hybridization period, S1 nuclease reagent was added to each sample to digest all nonprotected nucleotides at 50C for 60-90 min. […]
Take `O=C(Nc1ccccc1-c1ccc(Cl)cc1)c1cccnc1Cl`: the result was inactive. Still for that read-out and setting: as for `CCN(CC)c1nc(C)cc(OP(=S)(OC)OC)n1`, the entry is “inactive”; as for `COC(=O)NC(=S)Nc1ccccc1NC(=S)NC(=O)OC`, “inactive”; as for `CC(C)NC(=O)N1CC(=O)N(c2cc(Cl)cc(Cl)c2)C1=O`, “inactive”. The term AC50 denotes the midpoint of the concentration-response curve, whichever way the signal moves. Consider `CCCN(CC)CC1COC2(CCC(C(C)(C)C)CC2)O1` (stereo not given), for which the AC50 is 3.97 µM (active).

On to `CC(C)Oc1cccc(NC(=O)c2ccccc2C(F)(F)F)c1`, for which the molecule was classed as inactive. The same measure, in the same setting: the same measure for `CC(C)Nc1nc(Cl)nc(NC(C)C)n1`: “inactive”; for `O=c1n(Cl)c(=O)n(Cl)c(=O)n1Cl`: “inactive”; for `Clc1cccc(C(Cl)(Cl)Cl)n1`: “inactive”. `CC(C)N1C(=O)N(c2ccccc2)CSC1=NC(C)(C)C`: the outcome was inactive.

For `COCc1cnc(C2=NC(C)(C(C)C)C(=O)N2)c(C(=O)O)c1` (stereo not given), the call was inactive. As to `CCCCOCN(C(=O)CCl)c1c(CC)cccc1CC`, the molecule was classed as inactive. For the molecule `CCNP(=S)(OC)O/C(C)=C/C(=O)OC(C)C` (stereo not given), the molecule was called inactive. Turning to `CSC(=O)c1c(C(F)F)nc(C(F)(F)F)c(C(=O)SC)c1CC(C)C`, the AC50 was 7.07 µM (active). `Cc1nc(N(C)C)nc(OC(=O)N(C)C)c1C`: the molecule was classed as inactive. Same read-out and setting: as for `COc1cc(OC)nc(NC(=O)NS(=O)(=O)c2ncccc2OCC(F)(F)F)n1`, the entry is “inactive”. `CCOC(=O)C(C)OC(=O)c1cc(Oc2ccc(C(F)(F)F)cc2Cl)ccc1[N+](=O)[O-]` (stereo not given): the AC50 is 3.51 µM (active). As for `COCC(=O)N(c1c(C)cccc1C)C(C)C(=O)OC` (stereo not given), the result was inactive. The same measure, in the same setting: the same measure for `CC1(C)CON(Cc2ccccc2Cl)C1=O`: “inactive”. With `OC(c1ccc(Cl)cc1)(c1ccc(Cl)cc1)C(Cl)(Cl)Cl`, the AC50 is 20 µM (active).

On to `COC(=O)c1c(C(F)F)nc(C(F)(F)F)c(C2=NCCS2)c1CC(C)C`, for which the concentration at half-maximal activity (AC50) was 20 µM (active). Regarding `COC(=O)NS(=O)(=O)c1ccc(N)cc1`, the result was inactive. On the same count and under the same terms, as for `CN=C=S`, the entry is “inactive”; as for `CCCC(=NOCC)C1=C(O)CC(CC(C)SCC)CC1=O` (stereo not given), “inactive”; as for `CCCCC(O)(Cn1cncn1)c1ccc(Cl)cc1Cl` (stereo not given), “inactive”. As for `CC1(C)CCC(=Cc2ccc(Cl)cc2)C1(O)Cn1cncn1` (stereo not given), the molecule was classed as inactive. On the same count and under the same terms, as for `O=C(O)c1c(Cl)ccc2cc(Cl)cnc12`, the entry is “inactive”. In the case of `CCOc1nc(F)cc2nc(S(=O)(=O)Nc3c(Cl)cccc3Cl)nn12`, the concentration at half-maximal activity (AC50) was 5.51 µM (active).

In the case of `CCSC(=O)N1CCCCCC1`, the outcome was inactive. On the same count and under the same terms, as for `CC(C)C1(C)N=C(c2ncccc2C(=O)O)NC1=O` (stereo not given), the entry is “inactive”. Still for that read-out and setting: as for `CO/N=C(/C1=NOCCO1)c1ccccc1Oc1ncnc(Oc2ccccc2Cl)c1F`, the entry is “inactive”; as for `CC(C)=CC1C(C(=O)OCc2coc(Cc3ccccc3)c2)C1(C)C` (stereo not given), “inactive”.

Consider `Cn1c(-c2ccccc2)cc(-c2ccccc2)[n+]1C`, for which the concentration at half-maximal activity (AC50) is 8.08 µM (active). `COCC(C)N(C(=O)CCl)c1c(C)csc1C` (stereo not given): the molecule was called inactive. Regarding `COC(=O)N(C(=O)N1CO[C@@]2(C(=O)OC)Cc3cc(Cl)ccc3C2=N1)c1ccc(OC(F)(F)F)cc1`, the molecule was classed as inactive. For the molecule `Cc1cc(C)nc(Nc2ccccc2)n1`, the call was inactive.

Turning to `CCN(CC)C(=O)C(C)Oc1cccc2ccccc12` (stereo not given), the call was inactive. The same measure, in the same setting: the same measure for `Nc1c(Cl)c(Cl)nc(C(=O)O)c1Cl`: “inactive”; for `Cc1cnc(C2=NC(C)(C(C)C)C(=O)N2)c(C(=O)O)c1` (stereo not given): “inactive”. The same measure, in the same setting: the same measure for `CC1(C)C(C=C(Cl)Cl)C1C(=O)OC(C#N)c1cccc(Oc2ccccc2)c1` (stereo not given): “inactive”.

Values taken from PubChem BioAssay (EPA / NIEHS).
